Test results reported in PubChem BioAssay (NCI).
About 83,000 compounds went through this panel and 20% of them were active in at least one assay; those are over-represented in the sample as a whole.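 In brief: 96-well plates, 48 h treatment, single concentration, percent growth endpoint.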 Values without a mark were called inactive. Active and inactive are the calls of the source. How the source made its calls: active means growth percent below 10; inactive means the rest.

system: U251 CNS; experiment: NCI-60 one-dose screen, 48 h (100 = growth as untreated, 0 = no growth, -100 = all killed); conditions: 10 µM unless noted

Going from `Cc1nc2nc(C(F)(F)F)[nH]c2nc1C` to `N#Cc1ccc(C(F)(F)F)nc1N1CCC(C(=O)Nc2ccc(Cl)cc2)CC1`, the growth falls from 102% to 65.3%.

Going from `COC(=O)c1cc(-c2ccc(C)cc2)n(C(=O)CSc2nc3sc(C(N)=O)c(C)c3c(=O)n2Cc2ccccc2)n1` to `COc1ccccc1-n1c(SCc2cc(OC)c(OC)c(OC)c2)nc2ccc(Cl)cc2c1=O`, the growth falls from 102% to 25.6%.

Going from `CSC1=CC(=O)c2ccccc2C1=O` to `Nc1ccccc1-c1n[nH]c(=O)[nH]c1=O`, the growth rises from 92.2% to 94.2%.

First: CNc1ccc(Br)cc1-c1n[nH]c(=O)[nH]c1=O
Second: Nc1c(Br)cc(Br)cc1-c1n[nH]c(=O)[nH]c1=O
The growth of the first is lower: 96.2% for the first, 100% for the second.

Going from `O=[N+]([O-])c1cc2c(cc1Br)-c1ccccc1C2` to `CC(=O)Nc1ccccc1-c1n[nH]c(=O)[nH]c1=O`, the growth rises from 98.5% to 101%.

Going from `Clc1nc(-c2ccccn2)nc2sc3c(c12)CCCCCC3` to `O=c1[nH]c(-c2ccccn2)nc2sc3c(c12)CCCCCC3`, the growth falls from 97.2% to 22.5%.

Compared with `Cc1ccc(N=c2nc3sc4c(C)ccc(C)c4n3c(N)c2C#N)cc1`, `COc1ccc(-c2c(-c3cc4c(c(OC)c3OC)OCO4)noc2N)cc1` is lower in growth: 96.1% for the first, 32.4% for the second.

Compared with `O=c1[nH]c(-c2ccncc2)nc2sc3c(c12)CCCCCC3`, `c1ccc(-c2nc(N3CCOCC3)c3c4c(sc3n2)CCCCCC4)nc1` is lower in growth: 71.7% for the first, 50.3% for the second.

First: CCOC(=O)C1=C(C)N2C(=NC3=C(CCCC/C3=C\c3cc(OC)c(OC)c(OC)c3)C2c2cc(OC)c(OC)c(OC)c2)S1 (centres undefined)
Second: CCOC(=O)C1=C(C)N2C(=NC3=C(CCCC/C3=C\c3ccccc3)C2c2ccccc2)S1 (centres undefined)
The growth of the first is lower: 67.7% for the first, 98.3% for the second.

First: O=c1nc(NO)[nH]c(=O)n1Cc1ccccc1
Second: O=c1nc(NO)[nH]c(=O)n1Cc1ccc(F)cc1
The growth of the first is higher: 99.7% for the first, 98.6% for the second.

Compared with `O=c1[nH]c(=S)[nH]c(=O)n1Cc1cccc2ccccc12`, `Clc1ccc2c(N3CCN(c4ccnc(NC5CCCCC5)n4)CC3)ccnc2c1` is lower in growth: 93.1% for the first, 40.4% for the second.

First: CC(C)(C)[Si](C)(C)OC1[C@@H](O[Si](C)(C)C(C)(C)C)[C@@H](CNC(=O)NC(=O)C(F)(F)F)O[C@H]1n1cnc2c(NC(=O)Nc3ccccc3)ncnc21 (some centres undefined)
Second: CC[Si](CC)(CC)OC1[C@@H](O[Si](CC)(CC)CC)[C@@H](CNC(=O)NC)O[C@H]1n1cnc2c(NC(=O)Nc3ccccc3)ncnc21 (some centres undefined)
The growth of the first is lower: 78.6% for the first, 82.8% for the second.

Going from `COc1ccc(-n2c(SCc3cc(OC)c(OC)c(OC)c3)nc3ccc(C)cc3c2=O)c(OC)c1` to `COC(=O)C1C2CC3c4[nH]c5cc(OC)ccc5c4CCN3CC2CC(OC2CCCCO2)C1OC` (centres undefined), the growth rises from 24.9% to 97%.

Compound `NC(=O)c1nc2c([nH]c1=O)CCCC2` has a growth of 106%.

`CC(C)(C)[Si](C)(C)OC1[C@@H](CNC(=O)NC(=O)CCl)O[C@@H](n2cnc3c(N)ncnc32)[C@H]1O[Si](C)(C)C(C)(C)C` (some centres undefined) was tested, and the growth was -81% (active).

system: PC-3 prostate; experiment: as above; conditions: 10 µM unless noted

First: Cc1nc2nc(C(F)(F)F)[nH]c2nc1C
Second: N#Cc1ccc(C(F)(F)F)nc1N1CCC(C(=O)Nc2ccc(Cl)cc2)CC1
The growth of the first is higher: 104% for the first, 51% for the second.

Going from `CC1=CN2C(=NC3=C(CCCC/C3=C\c3ccccc3)C2c2ccccc2)S1` (centres undefined) to `CCOC(=O)C1=C(C)N2C(=NC3=C(CCCC/C3=C\c3ccccc3)C2c2ccccc2)S1` (centres undefined), the growth falls from 99.2% to 87.6%.

Compared with `COC(=O)c1cc(-c2ccc(C)cc2)n(C(=O)CSc2nc3sc(C(N)=O)c(C)c3c(=O)n2Cc2ccccc2)n1`, `CCOC(=O)c1sc(NC(=O)CN2CCC(Cc3ccccc3)CC2)nc1C` is higher in growth: 86.1% for the first, 93.1% for the second.

First: CSC1=CC(=O)c2ccccc2C1=O
Second: Nc1ccccc1-c1n[nH]c(=O)[nH]c1=O
The growth of the first is lower: 67.3% for the first, 96.9% for the second.

Compared with `CNc1ccc(Br)cc1-c1n[nH]c(=O)[nH]c1=O`, `Nc1c(Br)cc(Br)cc1-c1n[nH]c(=O)[nH]c1=O` is lower in growth: 99.5% for the first, 99% for the second.

Going from `COc1ccc(Nc2[nH]n(C3=Nc4ccccc4Sc4ccccc43)c(=O)c2C#N)cc1` to `Cc1ccc(-c2nnc(COc3ccc(-c4nnc(N)s4)cc3)o2)cc1`, the growth rises from 41.4% to 83.9%.

First: O=[N+]([O-])c1cc2c(cc1Br)-c1ccccc1C2
Second: CC(=O)Nc1ccccc1-c1n[nH]c(=O)[nH]c1=O
The growth of the first is lower: 91.8% for the first, 99.4% for the second.

Going from `Clc1nc(-c2ccccn2)nc2sc3c(c12)CCCCCC3` to `O=c1[nH]c(-c2ccccn2)nc2sc3c(c12)CCCCCC3`, the growth falls from 92.2% to 41.1%.

First: Cc1ccc(N=c2nc3sc4c(C)ccc(C)c4n3c(N)c2C#N)cc1
Second: COc1ccc(-c2c(-c3cc4c(c(OC)c3OC)OCO4)noc2N)cc1
The growth of the first is higher: 88% for the first, 12.2% for the second.

Compared with `O=c1[nH]c(-c2ccncc2)nc2sc3c(c12)CCCCCC3`, `c1ccc(-c2nc(N3CCOCC3)c3c4c(sc3n2)CCCCCC4)nc1` is lower in growth: 90.1% for the first, 32.2% for the second.

Going from `CCOC(=O)C1=C(C)N2C(=NC3=C(CCCC/C3=C\c3cc(OC)c(OC)c(OC)c3)C2c2cc(OC)c(OC)c(OC)c2)S1` (centres undefined) to `COc1cc2nc(SCc3cc(OC)c(OC)c(OC)c3)n(-c3ccccc3OC)c(=O)c2cc1OC`, the growth rises from 49.8% to 61.1%.

Going from `O=c1nc(NO)[nH]c(=O)n1Cc1ccccc1` to `O=c1nc(NO)[nH]c(=O)n1Cc1ccc(F)cc1`, the growth falls from 98.1% to 94.1%.

First: O=c1[nH]c(=S)[nH]c(=O)n1Cc1cccc2ccccc12
Second: CN1CCc2c(c3ccccc3c3ccccc23)C1
The growth of the first is higher: 92.8% for the first, 64% for the second.

Compared with `Clc1ccc2c(N3CCN(c4ccnc(NC5CCCCC5)n4)CC3)ccnc2c1`, `COC(=O)C1C2CC3c4[nH]c5cc(OC)ccc5c4CCN3CC2CC(OC2CCCCO2)C1OC` (centres undefined) is higher in growth: 36.7% for the first, 87.1% for the second.

First: NC(=O)c1nc2c([nH]c1=O)CCCC2
Second: CC[Si](CC)(CC)OC1[C@@H](O[Si](CC)(CC)CC)[C@@H](CNC(=O)NC)O[C@H]1n1cnc2c(NC(=O)Nc3ccccc3)ncnc21 (some centres undefined)
The growth of the first is higher: 101% for the first, 11.2% for the second.

First: COc1ccccc1-n1c(SCc2cc(OC)c(OC)c(OC)c2)nc2ccc(Cl)cc2c1=O
Second: Cc1ccc(S(=O)(=O)N(c2ccc(Cl)cc2)c2ccc(Br)cc2C(=O)O)cc1
The growth of the first is lower: 19.6% for the first, 96.7% for the second.

In the case of `CC(C)(C)[Si](C)(C)OC1[C@@H](COC(=O)NC(=O)CCl)O[C@@H](n2cnc3c(N)ncnc32)[C@H]1O[Si](C)(C)C(C)(C)C` (some centres undefined), the growth is reported as -59.9% (active).
With `CC(C)(C)[Si](C)(C)OC1[C@@H](O[Si](C)(C)C(C)(C)C)[C@@H](CNC(=O)NC(=O)C(F)(F)F)O[C@H]1n1cnc2c(NC(=O)Nc3ccccc3)ncnc21` (some centres undefined) the growth was -35.5% (active).
With `COc1ccc(-n2c(SCc3cc(OC)c(OC)c(OC)c3)nc3ccc(C)cc3c2=O)c(OC)c1` the growth was 8.75% (active).
For `CC(C)(C)[Si](C)(C)OC1[C@@H](CNC(=O)NC(=O)CCl)O[C@@H](n2cnc3c(N)ncnc32)[C@H]1O[Si](C)(C)C(C)(C)C` (some centres undefined), the growth was -83% (active).
